Calls of active or inactive are those of the source.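 Rule for the calls, unless noted: active = inhibition of the reporter signal at or above 50%; inactive = inhibition below 50%.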

The nature of assay [1]: inhibitors of TNFa-induced NFkB p65 translocation, primary screen, imaging, HUVEC, MLSMR starter and 10KST1 sets (AID 438;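 active = inhibition above 20% together with a positive visual image hit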;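 note: compound added about 3h40 before a 20 min TNFalpha stimulation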;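 for inhibition: signal is the nuclear over cytoplasmic p65 intensity ratio per well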). The conditions noted are these: HUVEC TNFa-induced p65 nuclear translocation; cell count: measured here: nuclei count (cytotoxicity indicator), at 2.08 µM; inhibition: at 2 µM, stronger effect = higher value, 0% TNFa-plus-vehicle, 100% no-TNFa wells.
Assay [2] is described as follows: reduction of polyQ htt aggregates in cells – imaging, exon1htt(103Q)mCFP cells, high-content imaging, primary screen (AID 483;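 active = visual image review flags a hit and inhibition of aggregation exceeds 20%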;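 note: compound exposure lasted 3 days before fixation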;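 for nuclei count: percent of the per-plate median nuclei count of sample wells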). The conditions noted are these: exon1htt(103Q)mCFP cell line, aggregate imaging, at 2 µM; inhibition of aggregation: stronger effect = higher value; nuclei count: measured here: cell count, toxicity.
The nature of assay [3]: endothelial E-selectin expression blockers – imaging, HUVEC, immunofluorescence, MLSMR starter and 10KST1 sets, primary screen (AID 487;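 active = visually confirmed hit in the image check and inhibition above 20%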;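 for inhibition: signal is fraction of cell area covered by stained E-selectin grains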;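 for nuclei count: 100% = median nuclei count of all wells on the same plate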). The following applies: HUVEC TNFalpha-induced E-selectin immunofluorescence imaging, at 2 µM; inhibition: stronger effect = higher value; nuclei count: measured here: cell number, toxicity.
In assay [4] the target is Voltage-gated potassium channel subunit beta-2 (Rattus norvegicus) (UniProt P62483). Kind of assay: inhibitors of rat Kvbeta2 reductase activity – biochemical, NADPH fluorescence, primary screen (AID 622;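 active = fluorescence slope higher than the sample average by over 3 SD, cut at about -0.22 in these data, passing the limit was not always enough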;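 note: slope of raw intensity against log time taken from 70 to 1610 s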). The following applies: recombinant KvBeta, 4-cyanobenzaldehyde reduction, at 10 µM, stronger effect = higher value.
Chain of Voltage-gated potassium channel subunit beta-2 (Rattus norvegicus) (P62483 whole entry, looked up): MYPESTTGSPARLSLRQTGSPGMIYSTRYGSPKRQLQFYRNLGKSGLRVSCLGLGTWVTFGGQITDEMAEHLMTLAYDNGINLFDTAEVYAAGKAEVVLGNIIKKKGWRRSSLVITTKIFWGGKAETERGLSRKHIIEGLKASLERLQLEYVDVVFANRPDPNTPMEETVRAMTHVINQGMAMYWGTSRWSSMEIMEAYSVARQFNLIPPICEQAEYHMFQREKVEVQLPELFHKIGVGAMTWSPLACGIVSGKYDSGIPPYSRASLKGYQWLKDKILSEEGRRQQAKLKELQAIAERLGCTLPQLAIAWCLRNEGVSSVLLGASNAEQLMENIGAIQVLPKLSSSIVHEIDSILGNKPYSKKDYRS
Assay [5] has the same target. Kind of assay: enhancers of rat Kvbeta2 NADPH turnover – biochemical, NADPH fluorescence, primary screen (AID 623;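 active = NADPH fluorescence slope more negative than the mean of all samples by about 3 SD, 99.7% confidence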;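 note: fluorescence intensity change per second fitted from 20 to 320 s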). The following applies: Recombinant KvBeta, NADPH fluorescence decrease slope, 10 min; at 10 µM; stronger effect = lower value.
The target in assay [6] is Alpha-2C adrenergic receptor (Homo sapiens) (UniProt P18825). Kind of assay: compounds altering alpha2C-coupled GIRK flux – cell-based, HEK293 alpha2C/GIRK1/2, thallium flux, primary screen (AID 624;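 active = fluorescence slope after compound addition differing from the mean of all screened samples at 99.7% confidence, in either direction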;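 note: slope of fluorescence ratio to pre-addition baseline per second over 15 to 24 s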). The conditions noted are these: thallium flux BTC fluorescence, at 10 µM, actives lie on both sides.
Chain of Alpha-2C adrenergic receptor (Homo sapiens) (P18825 whole entry, looked up): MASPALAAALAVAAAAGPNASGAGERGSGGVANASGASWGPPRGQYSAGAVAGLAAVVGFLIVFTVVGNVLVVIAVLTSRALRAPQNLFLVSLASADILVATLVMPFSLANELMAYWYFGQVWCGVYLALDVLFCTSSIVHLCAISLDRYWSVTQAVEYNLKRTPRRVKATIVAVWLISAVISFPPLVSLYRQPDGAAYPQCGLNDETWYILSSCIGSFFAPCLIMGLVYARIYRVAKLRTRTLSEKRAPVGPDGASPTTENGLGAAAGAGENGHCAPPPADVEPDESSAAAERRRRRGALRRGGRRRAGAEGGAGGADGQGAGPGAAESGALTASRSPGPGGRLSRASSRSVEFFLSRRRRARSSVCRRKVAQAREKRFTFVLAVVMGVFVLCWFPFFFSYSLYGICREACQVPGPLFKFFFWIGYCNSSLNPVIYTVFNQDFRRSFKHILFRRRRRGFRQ
Assay [7] can be described thus: blockers of RIG-like receptor reporter activation – cell-based, Sendai virus stimulus, luciferase, 10K MLSCN set, TLR/RLR signaling modifier project, primary screen (AID 602276;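 active = inhibition at or above 50% at 10 µM; inactive = inhibition below 50%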;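 note: firefly luciferase from ISG56 promoter only with Renilla not read in this screen; 0% = Sendai virus plus DMSO and 100% = medium plus DMSO without virus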). The following applies: HEK293 RL24 IRF3 luciferase reporter, at 10 µM, stronger effect = higher value.
A short description of assay [8]: TLR3 IRF3 reporter activation blockers – cell-based, poly I:C stimulus, luciferase, 10K MLSCN set, primary screen (AID 602277). The conditions noted are these: HEK293-TLR3 RL24 IRF3 luciferase reporter, at 10 µM, stronger effect = higher value. A general note: A reporter such as luciferase makes a cellular process visible.

On to `CCCC(=O)C1=C(N(C)c2ccccc2)CC(C)(C)C(C(=O)OC)C1=O` (stereo not drawn), for which the cell count in assay [1] was 429. Further, the inhibition – broadly, the change of the read-out against control, counted positive when it falls – is -0.3% (inactive) in assay [1], -8.2% (inactive) in assay [3], 9.63% (inactive) in assay [7] and 33.4% (inactive) in assay [8]. In addition, in assay [2], the inhibition of aggregation is 3.6% (inactive). Moreover, the nuclei count in assay [2] was 92.5%; in assay [3], 121%. Also, the fluorescence slope in assay [4] is -0.445 (inactive). Also, the NADPH fluorescence slope in assay [5] is -7.2e-06 (inactive). For the same compound, the slope in assay [6] is 0.00268 (inactive).
As to `c1ccc(CNc2ncnc3ccccc23)cc1`, in assay [1], the cell count was 537. Also, the inhibition was -12.4% (inactive) in assay [1], -32.1% (inactive) in assay [3], -14.3% (inactive) in assay [7] and -78% (inactive) in assay [8]. Further, the inhibition of aggregation in assay [2] is -8.7% (inactive). Further, the nuclei count in assay [2] was 70.8%; in assay [3], 107%. In addition, the fluorescence slope in assay [4] was -0.408 (inactive). For the same compound, the NADPH fluorescence slope in assay [5] was -4.8e-05 (inactive). In addition, the slope in assay [6] was 0.00588 (inactive).
As for `c1coc(-c2nnc(NC3=NCCC3)o2)c1`, the cell count in assay [1] stood at 527. Besides, the inhibition in assay [1] was -5.3% (inactive); in assay [3] it was -80.8% (inactive); in assay [7], -15.4% (inactive); in assay [8], -42.4% (inactive). Moreover, the inhibition of aggregation in assay [2] is 6.6% (inactive). For the same compound, the nuclei count worked out at 98.8% in assay [2] and 162% in assay [3]. Moreover, the fluorescence slope in assay [4] is -0.526 (inactive). In assay [5], the NADPH fluorescence slope is 2.5e-05 (inactive). Moreover, the slope in assay [6] was 0.0054 (inactive).
In the case of `O=C(Nc1ccccc1C(F)(F)F)c1cc(S(=O)(=O)N2CCOCC2)ccc1F`, the cell count in assay [1] stood at 415. Further, the inhibition in assay [1] is 2.8% (inactive); in assay [3], -247% (inactive); in assay [7] it was 8.22% (inactive); in assay [8], 21.8% (inactive). The inhibition of aggregation in assay [2] is 12.8% (inactive). Besides, the results for the nuclei count in assay [2] and in assay [3] were 62.3% and 107%, respectively. Moreover, the fluorescence slope in assay [4] was -0.619 (inactive). Besides, the NADPH fluorescence slope in assay [5] was 2.6e-06 (inactive). In addition, in assay [6], the slope is 0.00704 (inactive).
Regarding `O=C(NC1CCCC1)c1ccc2nc[nH]c2c1`, in assay [1], the cell count was found to be 427. For the same compound, the inhibition was 10.2% (inactive) in assay [1], -41.4% (inactive) in assay [3], 9.91% (inactive) in assay [7] and 13.1% (inactive) in assay [8]. Besides, the inhibition of aggregation in assay [2] was 0.8% (inactive). Besides, the nuclei count in assay [2] worked out at 101%; in assay [3] it was 114%. Moreover, the fluorescence slope in assay [4] is -0.62 (inactive). The NADPH fluorescence slope in assay [5] was -3.9e-06 (inactive). Also, the slope in assay [6] was 0.00786 (inactive).
On to `CCOC(=O)c1cccnc1SCC(=O)NC(C)CC` (stereo not drawn), for which, in assay [1], the cell count is 689. In addition, the inhibition in assay [1] is -22.4% (inactive); in assay [3] it was -54.6% (inactive); in assay [7] it was 7.9% (inactive); in assay [8], 17.7% (inactive). In addition, in assay [2], the inhibition of aggregation is 23.4% (inactive). The figures for the nuclei count in assay [2] and in assay [3] were 99.8% and 119%, respectively. For the same compound, in assay [4], the fluorescence slope is -0.469 (inactive). The NADPH fluorescence slope in assay [5] is -0.0001 (inactive). Besides, in assay [6], the slope is 0.006 (inactive).
As to `c1ccc(-n2c(Sc3cnccn3)nnc2-c2cccs2)cc1`, in assay [1], the cell count came to 362. The inhibition in assay [1] was -24.6% (inactive); in assay [3], -37.1% (inactive); in assay [7] it was -2.69% (inactive); in assay [8] it was 12.5% (inactive). In addition, in assay [2], the inhibition of aggregation is 2.4% (inactive). The results for the nuclei count in assay [2] and in assay [3] were 100% and 149%, respectively. Besides, the fluorescence slope in assay [4] is -0.612 (inactive). In addition, in assay [5], the NADPH fluorescence slope is -1.5e-05 (inactive). For the same compound, in assay [6], the slope is 0.00525 (inactive).
On to `COc1ccc(Cl)cc1NC(=O)CCN1CCN(c2ccccc2C)CC1`, for which the cell count in assay [1] is 285. For the same compound, the inhibition in assay [1] is 21.9% (inactive); in assay [3], -35.4% (inactive); in assay [7] it was 10% (inactive); in assay [8] it was 5.86% (inactive). The inhibition of aggregation in assay [2] is -3.9% (inactive). For the same compound, the figures for the nuclei count in assay [2] and in assay [3] were 101% and 112%, respectively. The fluorescence slope in assay [4] was -0.308 (inactive). Also, the NADPH fluorescence slope in assay [5] is -6.5e-05 (inactive). Moreover, the slope in assay [6] is 0.00554 (inactive).
As for `Cc1ccc2c(C)nc(NC3=NCN(C(C)C)CN3)nc2c1`, the cell count in assay [1] was 604. Further, the inhibition was 4.7% (inactive) in assay [1], -33.7% (inactive) in assay [3], 11.3% (inactive) in assay [7] and 14.9% (inactive) in assay [8]. In addition, the inhibition of aggregation in assay [2] was 5.5% (inactive). Also, the nuclei count is 93.5% in assay [2] and 125% in assay [3]. For the same compound, the fluorescence slope in assay [4] was -0.543 (inactive). Further, in assay [5], the NADPH fluorescence slope is 1.2e-05 (inactive). In assay [6], the slope was 0.0049 (inactive).
Take `Cc1nc2sc(C(c3cccs3)N3CCOCC3)c(O)n2n1` (stereo not drawn): the cell count in assay [1] stood at 591. In addition, the inhibition in assay [1] is -0.3% (inactive); in assay [3], -5.1% (inactive); in assay [7], 9.99% (inactive); in assay [8], 32.1% (inactive). Besides, in assay [2], the inhibition of aggregation is -28.8% (inactive). Also, the nuclei count in assay [2] was 112%; in assay [3], 115%. The fluorescence slope in assay [4] was -0.553 (inactive). Besides, the NADPH fluorescence slope in assay [5] is -4.2e-05 (inactive). Further, the slope in assay [6] is 0.00703 (inactive).
On to `CC1CCN(c2oc(-c3ccccc3F)nc2C#N)CC1`, for which, in assay [1], the cell count amounted to 578. Moreover, the inhibition is 5% (inactive) in assay [1], -32.2% (inactive) in assay [3], -30.7% (inactive) in assay [7] and -73.4% (inactive) in assay [8]. The inhibition of aggregation in assay [2] is -3.3% (inactive). The nuclei count stood at 122% in assay [2] and 114% in assay [3]. The fluorescence slope in assay [4] was -0.411 (inactive). In assay [5], the NADPH fluorescence slope was 7.4e-06 (inactive). The slope in assay [6] is 0.00601 (inactive).
On to `COC(=O)c1sc(S(=O)(=O)NCc2cccs2)c(C(=O)OC)c1C`, for which, in assay [1], the cell count was found to be 608. The inhibition in assay [1] is -16.4% (inactive); in assay [3] it was 12.1% (inactive); in assay [7] it was -0.645% (inactive); in assay [8], 30.7% (inactive). The inhibition of aggregation in assay [2] was 0.4% (inactive). Also, the nuclei count amounted to 85.3% in assay [2] and 101% in assay [3]. In addition, the fluorescence slope in assay [4] was -0.452 (inactive). Besides, the NADPH fluorescence slope in assay [5] was -3.4e-06 (inactive). The slope in assay [6] is 0.00602 (inactive).
Regarding `COc1ccc(C(=O)N(CCCO)Cc2cc3c(C)ccc(C)c3[nH]c2=O)cc1OC`, the cell count in assay [1] was 647. In addition, the inhibition in assay [1] is -3% (inactive); in assay [3] it was 19.2% (inactive); in assay [7] it was 8.26% (inactive); in assay [8] it was 19% (inactive). In addition, the inhibition of aggregation in assay [2] was 12.4% (inactive). Besides, the nuclei count in assay [2] is 91.4%; in assay [3], 86.7%. Besides, the fluorescence slope in assay [4] is -0.389 (inactive). The NADPH fluorescence slope in assay [5] was -0.00013 (inactive). In assay [6], the slope is 0.00636 (inactive).

Values taken from PubChem BioAssay.
